# Screening data: PubChem BioAssay, National Center for Advancing Translational Sciences (NCATS)
# Compounds with a hit are over-represented: about 4.7% of the library has one in this group of screens.
# HepG2 viability: qHTS for Inhibitors of TGF-b: Cytotox Counterscreen. 410,000 compounds, 0.76% hits. Potency, µM (highest dose often 46.1 µM), for the others: top-dose activity change, negative = cytotoxicity, most hits filed as cytotoxic. HepG2 CAGA-GFP viability, ATP luminescence, 18 h; also: potency is read from the fitted curve at half-maximal effect
#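 HepG2 CAGA-GFP cells (1000/well, DMEM with 1% FBS) received compound, then TGF-beta at 500 pg/mL final, and were incubated 18 hours at 37 degrees C. Viability was read by CellTiter-Glo luminescence. Media-only wells were set as complete cell-killing and DMSO as no toxicity.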
# ATXN2 expr inh: Primary qHTS for Inhibitors of ATXN expression. HEK-293 ATXN2-luciferase reporter, luminescence, 24 h. Potency, µM (doses to about 57 µM), for the others: at the top dose activity change, negative = inhibition, actives largely listed as inhibitors. 360,000 compounds, 0.72% hits. AID 1745845, 2022; also: potency is read from the fitted curve at half-maximal effect; % is scaled to controls: 0 for no effect and ±100 for the full control effect; nearly all actives have a fitted effect of over 55% in size
#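 ATXN2-luciferase reporter cells (luciferase flanked by upstream and downstream ATXN2 gene portions) were treated 24 h at 37 °C with compounds at up to 57 uM. SteadyGlo luminescence gave expression; GF-AFC fluorescence gave viability.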
# D3 ag: qHTS of D3 Dopamine Receptor Agonist: qHTS; D(3) dopamine receptor (Homo sapiens), P35462; D3R DiscoveRx beta-arrestin cells, luminescence, 90 min; max activation, %; 410,000 compounds, 0.58% hits; AID 652048, 2013; in the data active = max activation above about 30%; also: 0% is about no effect
# Target sequence (P35462 whole entry, looked up): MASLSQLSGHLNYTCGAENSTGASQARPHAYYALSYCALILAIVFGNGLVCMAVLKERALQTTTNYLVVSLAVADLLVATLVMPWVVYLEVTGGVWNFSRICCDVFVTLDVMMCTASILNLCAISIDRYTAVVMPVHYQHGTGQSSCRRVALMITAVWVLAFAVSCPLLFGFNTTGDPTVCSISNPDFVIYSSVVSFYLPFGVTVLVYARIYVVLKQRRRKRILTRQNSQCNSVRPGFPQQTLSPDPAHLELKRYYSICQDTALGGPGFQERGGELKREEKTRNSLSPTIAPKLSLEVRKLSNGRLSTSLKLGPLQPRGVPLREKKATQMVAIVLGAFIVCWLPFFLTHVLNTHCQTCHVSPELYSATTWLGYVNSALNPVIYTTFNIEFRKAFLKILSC
#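 Cells at 1500/well, incubated overnight, then treated with pinned compounds (dopamine as control) for 90 min at 37 degrees C. DiscoveRx reagent added for 30 - 60 minutes at room temperature; luminescence read.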
# ATXN viability: Viability Counterscreen for Primary qHTS for Inhibitors of ATXN expression; S2 cells (HEK-293 line with an ATXN2-luciferase reporter) viability, CellTiter-Fluor protease fluorescence, 24 h; Potency, µM (titrated, usually from 56.7 µM), most hits filed as cytotoxic; 400,000 compounds, 0.49% hits; AID 651635, 2014; also: potency is read from the fitted curve at half-maximal effect; nearly all actives have a fitted effect of over 40% in size
# TGFb SMAD3 inh: qHTS for Inhibitors of TGF-b; HepG2 CAGA-GFP TGF-b/SMAD3 reporter, GFP fluorescence, 18 h; TGF-beta stimulated, 500 pg/mL final; Potency, µM (series often up to 46.1 µM), for the others: at the highest dose activity, negative = inhibition, hits mostly inhibitors; 410,000 compounds, 1.2% hits; AID 588855, 2011; also: potency is read from the fitted curve at half-maximal effect; % is scaled to controls: 0 for no effect and ±100 for the full control effect; nearly all actives have a fitted effect of over 65% in size
#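 Per well, imaged GFP fluorescence of HEPG2 CAGA-GFP cells gives the signal; cells get compound, then TGF-beta (500 pg/mL final), 18 h at 37 degrees C; %Activity versus -TGF-beta and +DMSO controls.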
# D3 antag: qHTS of D3 Dopamine Receptor Antagonist: qHTS; D(3) dopamine receptor (Homo sapiens), P35462; D3R cells, DiscoveRx beta-arrestin luminescence, antagonist mode; active compounds read low; max response, negative = inhibition, %; 360,000 compounds, 2.5% hits; AID 652054, 2013; in the data active = max response below about -50%; inconclusive = no clear call, values can overlap the other calls; also: % is scaled to controls: 0 for no effect and ±100 for the full control effect
#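 Cells expressing the human receptor were seeded at 1500 cells/well, incubated overnight at 37 degrees C in 5% CO2, then exposed to library compounds with dopamine controls for 90 minutes at 37 degrees C before luminescent detection.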
# Active calls of the source: *; i = inactive; ? = inconclusive; . = no result given; [ ] = remark or other dose. Unless noted, calls follow the shape of the dose curve; as a rule, active = well fitted curve in the direction sought with a large enough effect; inconclusive = small, poorly fitted or top-dose-only effect, or another doubt; inactive = no such curve, though single readings can be large; an effect the other way counts as inactive or inconclusive.
SMILES,HepG2 viability,ATXN2 expr inh,D3 ag,ATXN viability,TGFb SMAD3 inh,D3 antag
O=C(Nc1cc(Cl)cc(Cl)c1)c1ccc(F)c(S(=O)(=O)NCc2ccccc2Cl)c1,-111%,.,1,.,?,.
CCCCOC(=O)CSc1nnc(-c2ccc(Cl)cc2Cl)o1,-12%,-9%,-2,i,5%,-52*
O=[N+]([O-])c1ccc(Nc2ccc3ccccc3c2)nc1,6%,37%,-16,i,-19%,-107*
Cc1ccc(NC(=O)Cn2c(=O)n(CCCS(=O)(=O)C3CCCCC3)c(=O)c3ccccc32)cc1F,-2%,9%,2,i,-9%,.
CC(C)c1cc(C(=O)Nc2cccc(C(F)(F)F)c2)no1,-3%,13%,-4,i,-20%,-53*
COc1cccc(CN2c3ccccc3-c3nc(SCC(=O)Nc4cccc(C)c4)ncc3S2(=O)=O)c1,-9%,-15%,4,i,?,.
Cc1ccc(S(=O)(=O)c2nnn3c2nc(N2CCOCC2)c2sccc23)cc1C,-1%,.,0,.,16%,.
C=CCn1c(O)c(C2=c3ccccc3=NC2=O)c2ccccc21,-81%,?,-24,i,?,-65*
Cc1ccc(-c2nc3ccccc3[nH]2)cc1NC(=O)COc1ccccc1[N+](=O)[O-],-75%,.,1,.,11µM*,.
Cc1ccc2c(CC(=O)Nc3nnc(C(C)C)s3)coc2c1C,-19%,2%,-15,i,4%,.
COc1cccc(C(NC(C)=O)c2ccc3cccnc3c2O)c1 (stereo unspecified),-25%,?,19,?,?,-16
O=C(CCc1ccc(O)c(O)c1)N/N=C/c1ccc2c(c1)OCO2,-21%,-28%,76*,?,-12%,-7
CCOc1ccc(-c2nnc(N3CCCCC3)c3ccccc23)cc1,-28%,?,0,28µM*,-1%,-4
O=C(c1ccc(CSc2nc3ccncc3n2Cc2cccc(F)c2)cc1)N1CCCCCC1,-58%,0%,3,i,?,.
COc1ccc(Cn2c(SCc3ccc(C(=O)NC4CCCC4)cc3)nc3cccnc32)cc1,-34%,-10%,-3,i,-14%,.
COc1ccccc1-c1nc(CNC(=O)Nc2ccccc2)c(C)o1,5%,-18%,6,i,-11%,.
COc1ccc(C(=O)N/N=C/c2ccccn2)cc1OC,-33%,-7%,-4,i,3%,-5
O=C(CCl)NCCCCCCCCCNC(=O)CCl,-40%,-38%,-3,10µM*,?,-8
COC(=O)Cc1cc(=O)n2[nH]c(C)cc2n1,10%,18%,1,i,-13%,-52*
O=C(O)CCCCCNC(=O)CCn1nnc2ccccc2c1=O,7%,0%,1,i,-5%,-52*
O=[N+]([O-])c1ccccc1/C=C/CN1CCCCC1,6%,-1%,-28,i,13%,-71*
CC1CN(C(=O)COC(=O)c2nn(-c3ccccc3)c(=O)c3ccccc23)CC(C)O1 (stereo unspecified),4%,.,0,i,-5%,5
Cc1nc(C)c(CC(=O)N2CCOc3ccc(CN4CCN(c5ccccn5)CC4)cc3C2)s1,.,.,.,i,.,.
COc1ccc(C(=O)/C=C2/C(=O)Nc3ccccc32)cc1,14µM*,?,-11,?,?,?
C=CCC[C@@H](Cc1ccc(F)cc1)C(=O)OC[C@@H](NC(=O)[C@@H](CC=C)CC(=O)N[C@H](CO)Cc1ccccc1)C(C)(C)C,-29%,0%,-16,?,?,-63*
SMILES,HepG2 viability,ATXN2 expr inh,D3 ag,ATXN viability,TGFb SMAD3 inh,D3 antag
O=C1c2ccccc2C(=O)C1(c1ccccc1)N1CCN(c2cccc(Cl)c2)CC1,-30%,-8%,3,?,-16%,.
CCCNC(=O)N1[C@H](c2ccc(C)s2)[C@@H](C)C(=O)[C@@H](C)[C@@H]1c1ccc(C)s1,-25%,4%,2,i,-30%,.
Cc1oc(-c2ccc(Cl)cc2)nc1CN1CCCC(C(=O)NCc2ccccc2)C1 (stereo unspecified),-26%,?,-18,?,?,.
COc1ccc(CN2CCC3CC2c2cc(Cl)ccc23)cc1 (stereo unspecified),-7%,-25%,-72,i,-26%,-59*
Cc1ccc(-c2nn(-c3ccccc3)cc2/C=N/NS(=O)(=O)c2ccccc2)cc1,-29%,60%,-10,i,?,-54*
O=C(NCCCN1CCC(Cc2ccccc2)CC1)c1ccc(CS(=O)c2ccccc2Cl)o1 (stereo unspecified),-34%,.,-5,i,-14%,-108*
CC(=O)Nc1sc2c(c1-c1nc3ccccc3s1)CN(C(C)C)CC2,4%,3.5µM*,.,i,34%,.
CN(C)c1nc(Cc2ccc(NC(=O)c3ccc(C(F)(F)F)cc3)cc2)nc(N(C)C)c1CC(=O)O,.,2%,.,.,.,.
COc1cc(OC)c(OC)cc1CN1CCCC(C(=O)c2sccc2C)C1 (stereo unspecified),-19%,-26%,-38,i,-20%,-93*
CN1CCN(C2=C(NS(=O)(=O)c3cccs3)C(=O)c3ccccc3C2=O)CC1,-27%,?,-1,i,?,-11
Cc1ccc(-c2ccnc(-n3ncc(C(=O)N(C)CC4CCCN(C)C4)c3C)n2)o1 (stereo unspecified),.,.,.,i,.,.
Nc1c(Cl)cc(/C=C2\C=Cc3ccccc32)cc1Cl,-49%,.,.,.,-14%,.
CS(=O)(=O)N(Cc1ccco1)CC(O)Cn1c2ccccc2c2ccccc21 (stereo unspecified),-24%,-13%,-4,i,-26%,12
CN(Cc1ccccc1)Cc1c(O)ccc2c(=O)c(-c3ccccc3)c(C(F)(F)F)oc12,2%,5%,1,i,6%,.
CCN1C[C@@H]2[C@@H]3C(=O)N(Cc4ccccc4)C(=O)[C@@H]3[C@](C)(C1=O)N2C(=O)c1ccccc1,1%,1%,43*,i,-1%,0
CCOC(=O)C1CCN(C2=C(NS(=O)(=O)c3ccc(Br)cc3)C(=O)c3ccccc3C2=O)CC1,-101%,.,-12,18µM*,18µM*,-18
COC(=O)C1=C(C)N(Cc2ccccc2)C(=NCc2ccccc2)N[C@H]1c1cccc(C(F)(F)F)c1,14µM*,?,33*,.,?,22
CCOc1ccc(CNCCCSc2nnnn2C)cc1OC,-3%,-16%,-18,i,-6%,.
COc1cccc2c1OCC(C(=O)O)C2 (stereo unspecified),-7%,-25%[11.3 µM],4,i,-13%,1
N#Cc1cccc2c1-c1ccccc1/C2=N/NC(N)=O,-5%,?,6,?,-6%,10
